# In PubChem BioAssay:
# Active and inactive are the calls of the source.
# Columns and labels:
# [1] = test system: PRMT1 (protein arginine N-methyltransferase 1); assay: PRMT1 binders on small-molecule microarrays, primary screen, biochemical, small-molecule microarray, 635 nm fluorescence (AID 1088); settings: small-molecule microarray binding, higher = more signal;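 note: binding of Prmt1 protein to compounds spotted on small-molecule microarray slides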
# [2] = yeast growth modulation, basal conditions, primary screen, YJM789 clinical isolate, OD600, 24 h (AID 1089);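 note: growth of clinical yeast isolate S. cerevisiae YJM 789 seeded 1000 cells per well; test concentration not given here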; settings: S. cerevisiae YJM789 growth, higher = more signal, called active from +8 up or from −8 down
# [3] = fission yeast growth modulation, primary screen, strain 972, OD600, 24 h, no modulator (AID 1090);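 note: basal condition with compound alone and no growth modifier present; test concentration not given here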; settings: S. pombe 972 growth, higher = more signal, called active from +8 up or from −8 down
# [4] = S. cerevisiae growth modulation with rapamycin, primary screen, strain BY4716, OD600, 96 h (AID 1091); settings: higher = more signal, called active from +8 up or from −8 down; note: test concentration not given here
# [5] = biological target: Torsin-1A-interacting protein 2 (Homo sapiens) (UniProt Q8NFQ8); assay: LULL1 binders on small-molecule microarray, primary screen, cell lysate, human LULL1 lysate, 635/667 nm fluorescence (AID 1092); settings: hLULL1 lysate binding, 635 nm fluorescence, higher = more signal;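 note: probe is lysate of COS7 cells overexpressing human LULL1; score merges per-feature 667 nm fluorescence with signal-to-noise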
# Sequence of Torsin-1A-interacting protein 2 (Homo sapiens) (Q8NFQ8 whole entry, looked up): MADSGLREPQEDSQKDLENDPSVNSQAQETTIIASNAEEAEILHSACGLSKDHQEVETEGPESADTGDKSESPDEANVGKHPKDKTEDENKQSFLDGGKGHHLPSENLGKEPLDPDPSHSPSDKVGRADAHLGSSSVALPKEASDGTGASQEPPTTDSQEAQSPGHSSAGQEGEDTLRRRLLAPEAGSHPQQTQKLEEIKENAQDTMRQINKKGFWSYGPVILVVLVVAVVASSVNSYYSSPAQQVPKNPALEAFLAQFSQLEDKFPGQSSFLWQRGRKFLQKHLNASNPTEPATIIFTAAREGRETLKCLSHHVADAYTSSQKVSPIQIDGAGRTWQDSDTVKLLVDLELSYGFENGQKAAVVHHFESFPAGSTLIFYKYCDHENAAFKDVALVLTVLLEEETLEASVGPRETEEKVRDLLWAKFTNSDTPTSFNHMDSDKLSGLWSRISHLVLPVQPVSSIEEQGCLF
# [6] = E. coli growth modulation, two-sided OD650, primary screen, E. coli filamentation project, strain DRC41, 24 h (AID 1093); settings: OD650, 24 h, higher = more signal, called active from +8 up or from −8 down;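 note: MC1000 strain lacking acrAB efflux and sulA so SOS filamentation is blocked; test concentration not given here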
# [7] = small-molecule microarray binders of probe aLefty2, primary screen, biochemical, biotinylated probe, 635/667 nm fluorescence (AID 1094); settings: higher = more signal;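 note: score merges spot fluorescence near 667 nm with spot signal-to-noise ratio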
# [8] = test system: Noggin (protein binding on small-molecule microarray); assay: Noggin binders on small-molecule microarray, primary screen, biochemical, 635/667 nm fluorescence (AID 1095); settings: 635 nm fluorescence, higher = more signal;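 note: score merges 667 nm feature fluorescence with signal to noise over triplicate slides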
# [9] = biological target: Neurogenic locus notch homolog protein 3 (Homo sapiens) (UniProt Q9UM47); assay: NOTCH3 binders on small-molecule microarray, primary screen, biochemical, 635/667 nm fluorescence (AID 1096); settings: NOTCH3 binding, 635 nm fluorescence, higher = more signal
# Sequence of Neurogenic locus notch homolog protein 3 (Homo sapiens) (Q9UM47 whole entry, looked up): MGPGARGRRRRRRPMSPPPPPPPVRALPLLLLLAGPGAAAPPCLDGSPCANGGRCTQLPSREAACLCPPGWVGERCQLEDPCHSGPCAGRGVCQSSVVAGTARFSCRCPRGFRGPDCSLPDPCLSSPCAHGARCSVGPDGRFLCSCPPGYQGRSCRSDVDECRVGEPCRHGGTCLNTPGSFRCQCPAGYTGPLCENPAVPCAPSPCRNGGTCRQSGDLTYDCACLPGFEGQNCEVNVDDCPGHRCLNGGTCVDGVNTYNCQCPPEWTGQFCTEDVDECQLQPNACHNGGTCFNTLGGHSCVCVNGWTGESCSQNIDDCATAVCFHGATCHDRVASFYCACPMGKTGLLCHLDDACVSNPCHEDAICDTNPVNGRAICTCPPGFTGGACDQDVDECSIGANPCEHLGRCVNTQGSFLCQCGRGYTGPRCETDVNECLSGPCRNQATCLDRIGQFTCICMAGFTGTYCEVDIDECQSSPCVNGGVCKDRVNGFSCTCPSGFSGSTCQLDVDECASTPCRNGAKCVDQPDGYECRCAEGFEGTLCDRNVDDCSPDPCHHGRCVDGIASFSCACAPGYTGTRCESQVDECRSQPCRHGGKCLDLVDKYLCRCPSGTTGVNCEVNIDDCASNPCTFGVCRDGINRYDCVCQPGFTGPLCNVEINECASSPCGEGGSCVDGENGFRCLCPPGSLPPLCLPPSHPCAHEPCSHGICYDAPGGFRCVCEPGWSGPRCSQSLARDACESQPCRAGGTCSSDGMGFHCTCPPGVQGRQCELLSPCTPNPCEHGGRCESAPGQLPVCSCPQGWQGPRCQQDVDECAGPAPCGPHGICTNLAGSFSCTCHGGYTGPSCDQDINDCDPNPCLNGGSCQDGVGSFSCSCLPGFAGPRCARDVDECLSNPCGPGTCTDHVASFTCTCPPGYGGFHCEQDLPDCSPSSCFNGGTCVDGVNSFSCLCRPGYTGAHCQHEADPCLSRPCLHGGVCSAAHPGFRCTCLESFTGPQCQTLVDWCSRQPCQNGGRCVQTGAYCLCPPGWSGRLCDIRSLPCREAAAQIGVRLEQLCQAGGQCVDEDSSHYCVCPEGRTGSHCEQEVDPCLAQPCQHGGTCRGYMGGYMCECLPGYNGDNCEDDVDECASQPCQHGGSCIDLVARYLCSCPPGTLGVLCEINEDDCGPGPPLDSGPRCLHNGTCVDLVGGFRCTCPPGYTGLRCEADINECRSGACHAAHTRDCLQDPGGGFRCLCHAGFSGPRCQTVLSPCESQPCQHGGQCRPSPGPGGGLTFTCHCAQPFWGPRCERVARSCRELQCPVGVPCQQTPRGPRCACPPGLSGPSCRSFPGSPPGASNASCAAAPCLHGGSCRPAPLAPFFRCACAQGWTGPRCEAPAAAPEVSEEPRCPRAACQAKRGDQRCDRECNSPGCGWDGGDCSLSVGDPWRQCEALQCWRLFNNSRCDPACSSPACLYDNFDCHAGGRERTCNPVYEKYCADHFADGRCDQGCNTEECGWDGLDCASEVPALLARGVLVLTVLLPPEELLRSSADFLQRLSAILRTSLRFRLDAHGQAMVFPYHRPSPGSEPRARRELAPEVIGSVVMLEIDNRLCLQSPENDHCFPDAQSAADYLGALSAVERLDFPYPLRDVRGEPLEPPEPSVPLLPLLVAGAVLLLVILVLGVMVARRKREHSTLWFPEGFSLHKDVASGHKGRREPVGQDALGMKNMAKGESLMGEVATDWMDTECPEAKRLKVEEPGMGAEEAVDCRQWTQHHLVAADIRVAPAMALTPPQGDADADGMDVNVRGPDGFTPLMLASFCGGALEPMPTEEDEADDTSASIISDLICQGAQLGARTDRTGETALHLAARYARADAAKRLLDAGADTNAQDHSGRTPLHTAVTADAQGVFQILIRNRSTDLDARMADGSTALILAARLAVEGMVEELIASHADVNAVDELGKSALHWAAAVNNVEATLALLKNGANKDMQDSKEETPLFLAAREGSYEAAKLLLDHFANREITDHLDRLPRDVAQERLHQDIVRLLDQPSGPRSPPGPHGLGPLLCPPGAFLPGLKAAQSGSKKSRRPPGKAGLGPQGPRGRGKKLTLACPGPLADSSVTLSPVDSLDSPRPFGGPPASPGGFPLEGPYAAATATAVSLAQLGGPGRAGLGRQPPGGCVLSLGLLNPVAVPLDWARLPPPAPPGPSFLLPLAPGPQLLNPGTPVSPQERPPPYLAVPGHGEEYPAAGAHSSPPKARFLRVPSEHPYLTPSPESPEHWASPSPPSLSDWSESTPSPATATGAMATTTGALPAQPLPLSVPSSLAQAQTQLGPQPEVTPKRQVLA
# [10] = small-molecule microarray binders of probe aEGFR, primary screen, biochemical, biotinylated probe, 635/667 nm fluorescence (AID 1097); settings: higher = more signal;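 note: probe is a biotinylated anti-EGFR antibody binding compounds printed on slides; score combines fluorescence near 667 nm and signal to noise of each spot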
# [11] = test system: Plasmodium falciparum Sir2 (PF13_0152, Sir2A); assay: pfSir2 binders on small-molecule microarrays, primary screen, biochemical, small-molecule microarray, 635 nm fluorescence (AID 1098); settings: small-molecule microarray binding, fluorescence 635 nm; higher = more signal;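 note: score merges spot fluorescence intensity with its signal-to-noise ratio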
# [12] = small-molecule microarray binders of probe aDKK1, primary screen, biochemical, biotinylated probe, 635/667 nm fluorescence (AID 1099); settings: higher = more signal;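 note: score merges 667nm spot fluorescence with signal to noise across triplicate slides; reference of the scale not given here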
# [13] = small-molecule microarray binders of probe aCHRDL2, primary screen, biochemical, biotinylated probe, 635/667 nm fluorescence (AID 1100); settings: higher = more signal
# [14] = splicing luciferase reporter signal modulators, primary screen, spliceosome inhibition project, cell-based, HEK293, splice +/- reporter (AID 1101); settings: luminescence, 24 h, higher = more signal, called active from +8 up or from −8 down;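 note: HEK293 cells carrying a splicing-competent luciferase reporter gene; test concentration not given here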
# [15] = biological target: Fibroblast growth factor 10 (Homo sapiens) (UniProt O15520); assay: FGF10 binders on small-molecule microarrays, primary screen, biochemical, small-molecule microarray, 635 nm fluorescence (AID 1102); settings: FGF10 binding, fluorescence 635 nm, higher = more signal
# Sequence of Fibroblast growth factor 10 (Homo sapiens) (O15520 whole entry, looked up): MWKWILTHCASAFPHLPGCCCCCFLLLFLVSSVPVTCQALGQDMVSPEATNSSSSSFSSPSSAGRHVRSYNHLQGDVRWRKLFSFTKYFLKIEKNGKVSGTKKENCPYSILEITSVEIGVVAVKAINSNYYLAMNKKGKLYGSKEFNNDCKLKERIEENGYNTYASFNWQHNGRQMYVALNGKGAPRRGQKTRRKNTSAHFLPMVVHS
# [16] = test system: glycogen synthase kinase-3 (GSK3A per assay name; protocol says GSK3B); assay: GSK3 binders on small-molecule microarrays, primary screen, biochemical, small-molecule microarray, 635 nm fluorescence, GSK3A (AID 1103); settings: small-molecule microarray binding, fluorescence 635 nm; higher = more signal; note: the record names both GSK3A and GSK3B
# [17] = biological target: Epidermal growth factor receptor (Homo sapiens) (UniProt P00533); assay: EGFR binders on small-molecule microarrays, primary screen, biochemical, small-molecule microarray, 635 nm fluorescence (AID 1104); settings: EGFR binding, higher = more signal;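 note: score merges 667 nm emission intensity with spot signal to noise over triplicate slides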
# Sequence of Epidermal growth factor receptor (Homo sapiens) (P00533 whole entry, looked up): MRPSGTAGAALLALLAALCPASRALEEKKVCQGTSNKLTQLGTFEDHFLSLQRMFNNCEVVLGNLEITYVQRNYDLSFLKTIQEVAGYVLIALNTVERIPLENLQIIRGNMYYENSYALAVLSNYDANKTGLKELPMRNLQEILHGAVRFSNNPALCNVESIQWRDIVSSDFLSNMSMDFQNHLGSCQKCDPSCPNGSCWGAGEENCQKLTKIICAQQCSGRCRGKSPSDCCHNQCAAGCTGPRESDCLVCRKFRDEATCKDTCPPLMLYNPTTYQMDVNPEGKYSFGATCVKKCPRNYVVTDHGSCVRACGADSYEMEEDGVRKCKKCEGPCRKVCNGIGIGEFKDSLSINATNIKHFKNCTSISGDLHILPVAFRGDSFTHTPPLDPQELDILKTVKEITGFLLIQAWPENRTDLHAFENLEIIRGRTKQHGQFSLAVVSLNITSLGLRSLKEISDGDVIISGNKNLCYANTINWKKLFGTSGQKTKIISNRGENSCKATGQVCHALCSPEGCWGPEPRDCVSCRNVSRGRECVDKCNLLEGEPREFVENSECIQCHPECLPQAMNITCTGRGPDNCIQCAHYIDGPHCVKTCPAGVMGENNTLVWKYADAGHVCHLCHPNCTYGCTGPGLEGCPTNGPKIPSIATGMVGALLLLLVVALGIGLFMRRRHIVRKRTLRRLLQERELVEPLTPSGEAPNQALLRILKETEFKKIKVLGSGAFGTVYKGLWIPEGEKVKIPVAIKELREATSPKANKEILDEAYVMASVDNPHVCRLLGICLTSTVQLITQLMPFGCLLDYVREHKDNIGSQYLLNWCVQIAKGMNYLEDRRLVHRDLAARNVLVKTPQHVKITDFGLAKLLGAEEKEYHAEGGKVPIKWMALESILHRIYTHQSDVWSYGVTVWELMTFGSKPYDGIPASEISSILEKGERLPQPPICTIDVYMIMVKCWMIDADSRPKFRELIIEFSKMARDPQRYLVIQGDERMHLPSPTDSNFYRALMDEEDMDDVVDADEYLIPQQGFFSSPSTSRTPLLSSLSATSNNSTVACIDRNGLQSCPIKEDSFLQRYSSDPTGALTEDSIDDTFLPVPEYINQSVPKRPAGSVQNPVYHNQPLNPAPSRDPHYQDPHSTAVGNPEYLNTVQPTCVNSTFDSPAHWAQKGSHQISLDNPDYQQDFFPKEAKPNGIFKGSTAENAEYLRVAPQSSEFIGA
# [18] = biological target: Follistatin-related protein 3 (Homo sapiens) (UniProt O95633); assay: FSTL3 binders on small-molecule microarrays, primary screen, biochemical, small-molecule microarray, 635 nm fluorescence (AID 1105); settings: FSTL3 binding, higher = more signal;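 note: score merges emission near 667 nm and signal to noise per printed spot across three slides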
# Sequence of Follistatin-related protein 3 (Homo sapiens) (O95633 whole entry, looked up): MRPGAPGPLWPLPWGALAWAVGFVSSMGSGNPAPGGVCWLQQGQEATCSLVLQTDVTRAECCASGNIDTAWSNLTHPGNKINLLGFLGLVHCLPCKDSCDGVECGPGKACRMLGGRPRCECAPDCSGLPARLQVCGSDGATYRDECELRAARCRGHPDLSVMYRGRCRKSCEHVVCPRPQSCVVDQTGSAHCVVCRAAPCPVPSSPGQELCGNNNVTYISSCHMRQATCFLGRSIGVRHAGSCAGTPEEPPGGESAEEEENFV
# [19] = biological target: Dickkopf-related protein 1 (Homo sapiens) (UniProt O94907); assay: DKK1 binders on small-molecule microarrays, primary screen, biochemical, small-molecule microarray, 635 nm fluorescence scan (AID 1106); settings: DKK1 binding, higher = more signal;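 note: score merges emission near 667 nm with signal to noise over three replicate slides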
# Sequence of Dickkopf-related protein 1 (Homo sapiens) (O94907 whole entry, looked up): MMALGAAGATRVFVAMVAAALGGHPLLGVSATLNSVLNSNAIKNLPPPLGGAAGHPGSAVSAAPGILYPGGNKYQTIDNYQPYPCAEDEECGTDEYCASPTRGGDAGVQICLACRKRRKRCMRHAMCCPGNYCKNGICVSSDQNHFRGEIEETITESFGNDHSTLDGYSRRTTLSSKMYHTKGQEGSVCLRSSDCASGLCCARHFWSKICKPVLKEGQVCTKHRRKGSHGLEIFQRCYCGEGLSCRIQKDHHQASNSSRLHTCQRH
# [20] = test system: Inhibin beta A chain (activin A); assay: INHBA (activin A) binders on microarrays, primary screen, biochemical, small-molecule microarray, 635 nm fluorescence scan (AID 1107); settings: small-molecule microarray binding, higher = more signal;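 note: mouse activin A protein probed at 4.33 µg/mL on printed slides; score merges bound-protein fluorescence near 667 nm with spot signal-to-noise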
Structure (SMILES),composite z-score [1],z-score [2],z-score [3],z-score [4],composite z-score [5],z-score [6],composite z-score [7],composite z-score [8],composite z-score [9],composite z-score [10],composite z-score [11],composite z-score [12],composite z-score [13],z-score [14],composite z-score [15],composite z-score [16],composite z-score [17],composite z-score [18],composite z-score [19],composite z-score [20]
C=CCOC(=O)[C@@H]1[C@H]2C(=O)O[C@H](c3ccccc3)[C@H](c3ccccc3)N2[C@H](c2ccc(OCCOC(=O)[C@@H]3C[C@@H]4C(=O)N[C@@H](Cc5ccccc5)C(=O)N4[C@@H]3c3cccc(OCCO)c3)cc2)[C@@]12C(=O)Nc1ccc(I)cc12,1.53,1.39 (inactive),2.04 (inactive),4.55 (inactive),1.83,0.0087 (inactive),-0.0286,1.5,0.974,0.0042,1.12,-0.0053,-0.0587,-0.76 (inactive),1.21,0.954,0.934,1.1,0.991,1.06
C=CC(COC(C)=O)NS(=O)(=O)c1ccc(Br)cc1 (stereo not given),0.1,-0.141 (inactive),-0.467 (inactive),-0.9 (inactive),0.185,-0.975 (inactive),0.0216,0.598,0.604,0.0749,0.669,-0.461,-0.501,0.217 (inactive),0.632,0.903,0.642,1.01,0.684,0.12
COC(=O)C1=CC(CCCO)=CC(C2CC2)N(Cc2sc3ccccc3c2Cl)C=C1C(=O)OC (stereo not given),1.54,0.258 (inactive),-3.05 (inactive),-1.55 (inactive),3.36,0.404 (inactive),0.198,0.346,1.16,0.0746,1.17,0.589,0.724,-0.8 (inactive),1.02,0.902,0.0108,0.766,-0.0017,1.06
COc1ccc(CCNC(=O)[C@@]2(c3ccc([N+](=O)[O-])cc3)CC(=O)N(CC34CC5CC(CC(C5)C3)C4)[C@@H]2c2ccc(CO)cc2)cc1,1.37,0.719 (inactive),-0.063 (inactive),6.65 (inactive),2.11,-0.108 (inactive),0.257,0.71,1.16,0.544,1.06,1.38,0.764,0.539 (inactive),0.76,1.07,0.453,1.03,0.828,0.432
COc1ccc(C#Cc2ccc3c(c2)[C@]2(C(=O)N3)[C@H](C(=O)NC[C@H](O)c3ccccc3)[C@H]3C(=O)O[C@H](c4ccccc4)[C@H](c4ccccc4)N3[C@@H]2c2ccc(OCCO)cc2)cc1,1.49,2.85 (inactive),1.64 (inactive),4.35 (inactive),2.96,-0.508 (inactive),-0.22,1.52,1.09,-0.0746,1.33,0.0324,0.236,-1.46 (inactive),1.25,1.28,0.487,1.26,0.31,0.123
O=C1OCC=C[C@H]2OC34C=CCN(c5ccc(Cl)cc5)C(=O)[C@H]3N(CCCCCCO)C(=O)[C@@H]4[C@@H]12 (stereo not given in full),-1.01,-0.88 (inactive),-1.63 (inactive),-0.787 (inactive),1.92,0.437 (inactive),-0.0936,-1.51,-0.464,-0.273,2.08,0.0526,0.731,-0.313 (inactive),-1.17,-0.799,-1.78,-1.58,-1.22,-0.087
CN(C)C(=O)[C@]1(CCC(=O)OC(C)(C)C)N=C(c2ccc(OCCCO)cc2)O[C@@H]1c1ccccc1N=[N+]=[N-],1.54,1.1 (inactive),0.626 (inactive),0.0958 (inactive),3.78,0.515 (inactive),0.17,0.245,0.684,0.11,1.44,0.533,0.863,-0.194 (inactive),1.25,1.33,0.17,0.644,-0.394,0.252
Cc1ccc(S[C@]2(C(=O)NCCN3CCOCC3)CC(=O)N(Cc3cc(C(F)(F)F)cc(C(F)(F)F)c3)[C@@H]2c2ccc(CO)cc2I)cc1,0.95,-3.19 (inactive),-4.73 (inactive),14.2 (active),0.509,-1.52 (inactive),-0.183,-1.06,-0.122,-0.0828,1.4,0.104,0.868,-2.04 (inactive),-0.743,-0.799,-0.981,-0.492,-1.34,0.551
CCCCC(O)C1C=CC2C(=O)N(C3CCCCC3)C(=O)C2N1Nc1ccc(OC)cc1 (stereo not given),1.19,0.595 (inactive),0.241 (inactive),1.15 (inactive),2.77,0.202 (inactive),0.165,0.5,1.1,-0.0661,0.637,0.298,0.948,-0.221 (inactive),0.517,1.28,-0.0301,1.12,-0.517,0.943
[N-]=[N+]=NCc1ccccc1C[C@@]1(C(=O)N2CCOCC2)N=C(c2ccc(OCCCO)cc2)O[C@@H]1c1ccccc1CN=[N+]=[N-],1.58,0.466 (inactive),-0.559 (inactive),28 (active),3.28,0.291 (inactive),0.743,0.631,0.967,0.662,1.63,1.22,1.37,-0.429 (inactive),1.46,0.965,0.422,0.656,-0.0757,0.811
